Records with an inconclusive call do not appear. A number with no mark means an inactive call. Active and inactive are the calls of the source. The call rests on the fitted dose curve; in most records, active means well fitted inhibition curve with a large enough effect; inconclusive means small, poorly fitted or top-dose-only effect; inactive means no such curve, though single readings can be large or run the other way.
target: N-terminal Xaa-Pro-Lys N-methyltransferase 1 (Homo sapiens) (UniProt Q9BV86); experiment: qHTS Assay for Inhibitors of N-terminal methyltransferase 1 (NTMT1): LOPAC validation of the NTMT1 SAHH-coupled ThioGlo3 Assay (AID 1347143); settings: recombinant NTMT1, SAHH-coupled ThioGlo3 fluorescence; series mostly up to 114 µM; activity change, negative = inhibition: at the top concentration;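 further: SAH from peptide methylation measured as thiol fluorescence via SAHH coupling and ThioGlo3; nearly all actives have a fitted effect of over 70% in size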
Excerpt: Assay Submitter (PI): Rong Huang Ph.D, Purdue University, West Lafayette, IN 47907 The N-terminal methytransferase 1 is the first methyltransferase that methylates protein alpha-N-amines and plays an important role in regulating cell mitosis, chromatin interactions and DNA repair. It is observed to be over-expressed in various cancer patient tissues like malignant melanoma and colorectal cancer tissues. Knockdown of NTMT1 in cancer cells causes cell mitotic defects and enhances sensitivity to DNA damaging chemotherapeutics. […] These critical cellular processes in which NTMT1 is implicated, coupled with emerging links to cellular dysfunction, strengthen the inference that NTMT1 is a compelling novel anticancer target. Progress have been made in understanding the molecular properties of NTMT1 and the biological consequences of protein alpha-N-terminal methylation, but there are no specific small molecule probes available for NTMT1 to fully characterize its MTase activity. To address this unmet need, a panel of assay is created and established to enable quantitative high-throughput screening (qHTS) for novel, potent, and selective small molecule NTMT1 inhibitors. Two orthogonal qHTS that use different reagents (ThioGlo vs. MTaseGlo) are developed for primary robotic screening against the NCATS chemical library of more than 400,000 small molecules. Identified inhibitors are reacquired, validated, and further characterized. […] A pilot screen against the LOPAC library of 1280 compounds is carried out to assess performance of the optimized qHTS in 1536-well plate format. Early Translation Branch (ETB) National Center for Advancing Translational Sciences (NCATS) National Institute of Health (NIH)
Materials: NTMT1 enzyme, substrate SPKRIA, control peptide RCC1-6 is provided by the Huang laboratory. ThioGlo3 Assay: In brief, 125nM NTMT1 enzyme was dispensed into a 1536-well assay plate with Aurora Discovery BioRAPTR Flying Reagent Dispenser (FRD, Beckton-Dickenson). Compounds (at various concentration) or 1uM RCC1-6 (SPKRIA) control were transferred to the assay plate using the Kalypsys 1536-pintool apparatus. After 1 min of room temperature incubation, 1uL of substrate (100uM SAM, 10uM SAHH, 15uM ThioGlo3) was added to the wells bringing the final assay volume to 4uL. Initial (background) fluorescence readout (EX: 340nm, EM: 450nm) was then detected using the PerkinElmer ViewLux microplate imager and a final fluorescence readout was taken after 30 min of room temperature incubation. The data was normalized to the background fluorescence.
On the % scale 0 is the no-effect control and ±100 the full control effect; potency means the concentration at half of the fitted maximal effect.

N-terminal Xaa-Pro-Lys N-methyltransferase 1 (Homo sapiens), sequence (Q9BV86 whole entry, looked up): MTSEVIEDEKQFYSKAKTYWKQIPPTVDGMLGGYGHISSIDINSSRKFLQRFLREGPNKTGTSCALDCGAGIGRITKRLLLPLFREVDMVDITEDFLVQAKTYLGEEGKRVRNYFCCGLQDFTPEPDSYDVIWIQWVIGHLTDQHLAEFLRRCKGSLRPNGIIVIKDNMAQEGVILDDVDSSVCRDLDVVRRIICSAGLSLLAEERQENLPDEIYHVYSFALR

SMILES	activity change, negative = inhibition [%]	Potency
O=C(O)CC1CCCc2ccccc2C1O (stereo not given)	-7.86	
S=C(S)OC1CC2CC1C1CCCC21 (stereo not given)	39.5	
O=C(c1cc(O)c(O)c([N+](=O)[O-])c1)c1ccccc1F		56.2 µM (active)
CN1CCc2cccc3c2C1Cc1ccc(O)c(O)c1-3 (stereo not given)		20 µM (active)
N[C@@H](CC(=O)O)C(=O)O	-7.62	
CC(C)NCC(O)COc1cccc2ccccc12 (stereo not given)	-29.3	
O=C(CCc1ccncc1)NNC(=O)N1Cc2ccccc2Oc2ccc(Cl)cc21	-25.3	
O=C(/C=C/c1ccc(O)cc1)c1ccc(O)cc1O		44.7 µM (active)
O=C1NC(=O)/C(=C/c2ccc(-c3ccc(F)cc3O)o2)S1		44.7 µM (active)
CCCCCCCCc1ccc(-c2ccc(C(=O)O)cc2)cc1		50.1 µM (active)
CC(C)NC[C@@H](O)c1ccc(O)c(O)c1		50.1 µM (active)
CNCC[C@H](Oc1ccc(C(F)(F)F)cc1)c1ccccc1	-29.3	
CNc1ncnc2c1ncn2[C@@H]1O[C@H](CO)C(O)[C@H]1O (stereo not given in full)	-18.1	
O=C(CCSCc1ccco1)NNC(=O)N1Cc2ccccc2Oc2ccc(Cl)cc21	110	
C#C[C@]1(O)CC[C@H]2[C@@H]3CCC4=Cc5oncc5CC4(C)[C@H]3CCC21C (stereo not given in full)	-19.5	
N[C@H](CCCP(=O)(O)O)C(=O)O	-18.2	
O=C1NCc2c1c1c3ccccc3[nH]c1c1[nH]c3ccccc3c21		79.4 µM (active)
O=C1C(SCCO)=C(SCCO)C(=O)c2ccccc21	217	
Cn1cc(C2=C(c3ccc(Cl)cc3Cl)C(=O)NC2=O)c2ccccc21	-5.55	
COCCOc1cc2nc[nH]c(=O)c2cc1OCCOC	-8.06	

SMILES	activity change, negative = inhibition [%]	Potency
NCCCS(=O)(=O)O	-19.2	
CCNc1nc2c(ncn2[C@H]2C[C@H](O)[C@@H](CO)O2)c(=O)[nH]1	-24	
CC(C)(C)c1ccc(S(=O)(=O)/C=C/C#N)cc1		4.47 µM (active)
CN(CCCOc1ccc(Cc2ccccc2)cc1)CCC(=O)O	-20.2	
O=C(O)CNC(=O)C(CS)Cc1ccccc1 (stereo not given)	2270	
CC1(C)CCC=[N+]1[O-]	-15.8	
CCOC(=O)N1CCN(/[N+]([O-])=N/Oc2ccc([N+](=O)[O-])cc2[N+](=O)[O-])CC1		28.2 µM (active)
O=C(NOCC1CC1)c1cc(Br)c(F)c(F)c1Nc1ccc(I)cc1Cl	-14.2	
O=C(Nc1ccc2[nH]ncc2c1)C1CCC1	-21	
NS(=O)(=O)C#Cc1ccccc1	-12.9	
CCCCCCCCCCCCCCCCCCN(CCCCCCCCCCCCCCCCCC)CCCN(CCO)CCO	-13.1	
O=C1NC(=O)c2c1c(-c1ccccc1)cc1[nH]c3ccc(O)cc3c21		50.1 µM (active)
N#C/C(=C\c1ccc(-c2cc(Cl)ccc2Cl)o1)C(=O)Nc1cccc2ncccc12		56.2 µM (active)
O=C(/C=C/c1ccc(O)c(O)c1)OCCc1ccccc1		35.5 µM (active)
Brc1cc2c(cc1[C@H]1Nc3ccccc3[C@H]3C=CC[C@H]31)OCO2	-3.24	
Cc1cn([C@H]2CC(N=[N+]=[N-])[C@@H](CO)O2)c(=O)[nH]c1=O (stereo not given in full)	-8.64	
CCNC(=O)[C@H]1O[C@@H](n2cnc3c(N)nc(NCCc4ccc(CCC(=O)O)cc4)nc32)[C@H](O)C1O (stereo not given in full)	-27	
Nc1nc(Cl)nc2c1ncn2[C@@H]1O[C@H](CO)C(O)[C@H]1O (stereo not given in full)	-18.6	
CN=c1nc(-c2ccccc2)n(-c2ccccc2)s1		0.316 µM (active)
Nc1nc(Nc2ccccc2)nc2c1ncn2[C@@H]1O[C@H](CO)C(O)[C@H]1O (stereo not given in full)		39.8 µM (active)
